Experimental data published in PubChem BioAssay.
Inconclusive results are not listed. Active and inactive are the calls of the source.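 The calls were made as follows, unless noted: active = percent response above 42, roughly 3 SD of non-fluorescent test compounds; inactive = the rest.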

Legend:
[1] = yeast TOR pathway RPL19A-GFP modulators, primary screen, cell-based, S. cerevisiae, multiplex flow cytometry (AID 1862; in the data active = percent of DMSO control GFP below about 86%;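 also: lower values mimic rapamycin by blocking the RPL19A rise seen in DMSO cells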); conditions: S. cerevisiae RPL19A-GFP strain, flow cytometry fluorescence, 3 h; at 10 µM; stronger effect = lower value
[2] = modulators of MEP2-GFP levels in yeast, primary screen, S. cerevisiae, multiplex flow cytometry (AID 1867;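 active = GFP response, as percent of the DMSO control, above the screen-wide mean plus 3 SD, about 139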;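 also: median GFP channel fluorescence of barcode-gated MEP2-GFP cells measured by flow cytometry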); conditions: S. cerevisiae MEP2-GFP strain, 3 h, at 10 µM, stronger effect = higher value, 100% means same as DMSO wells
[3] = modulators of CIT2-GFP expression in yeast, primary screen, S. cerevisiae, GFP fusion, multiplex flow cytometry (AID 1870;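 active = percent response above a set limit, the screen-wide mean plus 3 SD, cut at about 130% in these data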;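 also: barcoded CIT2-GFP strain pooled with four other GFP strains with rapamycin as positive control; median GFP fluorescence per well over plate mean of DMSO wells so 100% = DMSO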); conditions: 3 h, at 10 µM, stronger effect = higher value
[4] = modulators of LAP4-GFP expression in yeast, primary screen, S. cerevisiae, multiplex flow cytometry (AID 1873;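 active = GFP signal, as percent of the solvent control, above the screen mean plus 3 SD, about 149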); conditions: 3 h, at 10 µM, stronger effect = higher value
[5] = modulators of AGP1-GFP expression in yeast TOR pathway, primary screen, cell-based, multiplex flow cytometry, S. cerevisiae (AID 1887;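 active = GFP signal above the screen-wide mean plus 3 SD, that is over about 124.5% of the solvent control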;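 also: AGP1-GFP fusion strain of S. cerevisiae within a five-strain barcoded multiplex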); conditions: 3 h, at 10 µM, stronger effect = higher value
[6] = inhibitors of CD8+ T cell-vesicle binding, pilot screen, LFA-1/ICAM-1 modulator project, MLPCN validation set, flow cytometry (AID 2523;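 active = response below a set limit, under 55% cells CD8-positive and vesicle-bound, and CD8 cells' 90th-percentile brightness under 279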;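 as to vesicle binding response: mean PE anti-B7-1 fluorescence of CD8+ cells relative to row control; 100% = QL9-loaded vesicles with DMSO vehicle in the same plate row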); conditions: 2C mouse CD8+ T cells, at 7 µM, stronger effect = lower value; double positive events: measured here: CD8+/vesicle+ event percentage
[7] = biological target: Integrin beta-1 (Homo sapiens) + Integrin alpha-4 (Homo sapiens) (UniProt P13612+P05556); assay: inhibition of HUTS-21 binding to VLA-4, pilot screen, VLA-4 allosteric modulator project, U937 cells, HUTS-21 mAb, flow cytometry, validation set (AID 2674;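 active = inhibition above 50%, about 3 SD of the validation set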;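 also: antibody binding induced by the VLA-4 ligand LDV present at three times its Kd; 0% = LDV ligand with antibody and no compound and 100% = antibody without LDV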); conditions: HUTS-21 LIBS mAb binding, at 6.7 µM, stronger effect = higher value, binding induced by LDV ligand
Chain of Integrin beta-1 (Homo sapiens) + Integrin alpha-4 (Homo sapiens) (P05556 whole entry, looked up): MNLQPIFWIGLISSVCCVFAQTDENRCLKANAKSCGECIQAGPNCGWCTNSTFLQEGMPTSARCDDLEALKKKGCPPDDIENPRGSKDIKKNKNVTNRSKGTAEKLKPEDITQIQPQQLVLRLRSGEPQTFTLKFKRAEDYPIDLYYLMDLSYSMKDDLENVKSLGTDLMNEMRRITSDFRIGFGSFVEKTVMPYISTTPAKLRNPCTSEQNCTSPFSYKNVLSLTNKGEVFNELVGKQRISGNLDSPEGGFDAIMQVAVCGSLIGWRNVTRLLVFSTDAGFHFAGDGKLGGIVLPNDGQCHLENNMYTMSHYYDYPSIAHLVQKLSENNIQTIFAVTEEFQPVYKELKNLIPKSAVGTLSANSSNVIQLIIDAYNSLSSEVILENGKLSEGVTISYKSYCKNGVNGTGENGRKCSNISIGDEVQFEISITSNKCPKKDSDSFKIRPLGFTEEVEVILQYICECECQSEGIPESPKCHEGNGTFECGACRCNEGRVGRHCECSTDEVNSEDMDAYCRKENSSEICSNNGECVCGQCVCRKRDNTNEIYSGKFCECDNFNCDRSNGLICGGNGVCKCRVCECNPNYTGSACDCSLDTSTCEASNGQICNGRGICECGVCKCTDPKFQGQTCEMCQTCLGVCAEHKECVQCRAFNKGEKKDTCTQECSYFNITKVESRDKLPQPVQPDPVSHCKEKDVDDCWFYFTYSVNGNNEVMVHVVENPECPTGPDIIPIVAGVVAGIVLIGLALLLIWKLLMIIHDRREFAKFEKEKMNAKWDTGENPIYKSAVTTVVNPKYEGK
Chain of Integrin beta-1 (Homo sapiens) + Integrin alpha-4 (Homo sapiens) (P13612 whole entry, looked up): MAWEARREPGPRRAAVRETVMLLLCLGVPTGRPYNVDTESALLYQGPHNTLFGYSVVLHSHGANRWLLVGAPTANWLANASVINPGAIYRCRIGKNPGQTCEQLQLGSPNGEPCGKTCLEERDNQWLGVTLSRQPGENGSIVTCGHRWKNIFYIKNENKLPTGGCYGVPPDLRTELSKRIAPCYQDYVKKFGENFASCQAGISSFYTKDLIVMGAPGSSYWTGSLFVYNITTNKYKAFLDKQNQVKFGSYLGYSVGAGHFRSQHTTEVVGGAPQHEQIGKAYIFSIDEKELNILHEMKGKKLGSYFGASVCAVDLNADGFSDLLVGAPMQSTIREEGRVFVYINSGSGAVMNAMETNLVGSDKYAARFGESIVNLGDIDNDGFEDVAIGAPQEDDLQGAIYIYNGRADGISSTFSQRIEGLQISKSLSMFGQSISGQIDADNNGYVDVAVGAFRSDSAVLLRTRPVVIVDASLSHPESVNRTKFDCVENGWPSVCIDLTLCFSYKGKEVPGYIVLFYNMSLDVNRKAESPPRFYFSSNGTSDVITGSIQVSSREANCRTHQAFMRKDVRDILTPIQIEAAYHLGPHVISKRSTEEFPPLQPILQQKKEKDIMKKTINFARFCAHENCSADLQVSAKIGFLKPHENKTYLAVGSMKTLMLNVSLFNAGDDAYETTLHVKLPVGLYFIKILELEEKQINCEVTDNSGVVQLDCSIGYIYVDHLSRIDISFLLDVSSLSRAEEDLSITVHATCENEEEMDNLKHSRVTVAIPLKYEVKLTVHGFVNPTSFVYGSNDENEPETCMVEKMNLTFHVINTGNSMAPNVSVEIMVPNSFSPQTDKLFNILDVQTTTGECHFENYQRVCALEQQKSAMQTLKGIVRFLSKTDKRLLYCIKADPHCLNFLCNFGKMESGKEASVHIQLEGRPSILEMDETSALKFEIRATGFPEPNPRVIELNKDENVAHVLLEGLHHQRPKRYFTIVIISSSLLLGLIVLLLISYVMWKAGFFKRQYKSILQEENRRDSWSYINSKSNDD

[8] = superoxide lowering in aged yeast cells, pilot screen, validation compound set (AID 2706;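 active = superoxide response below 65% of plate, a cut near 3 SD across the whole screen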;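 also: yeast exposed to compound for one week at 30 degrees C before staining; 100% = mean of all compound wells on the same plate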); conditions: S. cerevisiae aging, superoxide DHE fluorescence; at 10 µM; stronger effect = lower value
[9] = biological target: Beta-adrenergic receptor kinase 1 (Homo sapiens) (UniProt P25098); assay: GRK2 binders displacing RNA aptamer, biochemical, validation, human GRK2, bead flow cytometry (AID 488806;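 active = aptamer binding inhibition above 30%, about 3 SD of noise from non-fluorescent compounds; inactive = inhibition at or below 30%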); conditions: bead-bound GRK2, FAM-aptamer displacement, at 10 µM, stronger effect = higher value
Chain of Beta-adrenergic receptor kinase 1 (Homo sapiens) (P25098 whole entry, looked up): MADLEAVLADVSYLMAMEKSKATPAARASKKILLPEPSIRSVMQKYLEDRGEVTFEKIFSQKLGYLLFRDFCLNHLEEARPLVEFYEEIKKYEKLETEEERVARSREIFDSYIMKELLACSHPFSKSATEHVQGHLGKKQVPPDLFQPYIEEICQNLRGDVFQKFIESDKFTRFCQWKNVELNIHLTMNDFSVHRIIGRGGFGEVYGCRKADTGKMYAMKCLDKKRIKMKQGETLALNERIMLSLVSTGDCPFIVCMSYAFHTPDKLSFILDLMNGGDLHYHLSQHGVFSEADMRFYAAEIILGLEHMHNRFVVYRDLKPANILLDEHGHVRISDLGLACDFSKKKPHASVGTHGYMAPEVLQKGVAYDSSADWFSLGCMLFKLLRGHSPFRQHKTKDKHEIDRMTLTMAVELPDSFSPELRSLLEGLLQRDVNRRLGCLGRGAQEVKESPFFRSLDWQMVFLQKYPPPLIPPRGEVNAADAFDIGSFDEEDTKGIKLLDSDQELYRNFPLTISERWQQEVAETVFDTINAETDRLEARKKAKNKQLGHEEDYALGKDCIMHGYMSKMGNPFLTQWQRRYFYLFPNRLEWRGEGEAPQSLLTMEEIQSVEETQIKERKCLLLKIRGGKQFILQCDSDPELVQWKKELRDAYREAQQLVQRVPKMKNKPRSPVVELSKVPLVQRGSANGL

[10] = biological target: Beta-2 adrenergic receptor (Homo sapiens) (UniProt P07550); assay: beta2AR agonists driving receptor internalization, pilot screen, cell-based, FAP fluorogen, flow cytometry, validation set (AID 504459); conditions: Am2.2-beta2AR cells, FAP surface receptor flow cytometry; at 10 µM; stronger effect = higher value;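 also: agonist-driven loss of surface beta2AR via internalization measured by FAP dye flow cytometry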
Chain of Beta-2 adrenergic receptor (Homo sapiens) (P07550 whole entry, looked up): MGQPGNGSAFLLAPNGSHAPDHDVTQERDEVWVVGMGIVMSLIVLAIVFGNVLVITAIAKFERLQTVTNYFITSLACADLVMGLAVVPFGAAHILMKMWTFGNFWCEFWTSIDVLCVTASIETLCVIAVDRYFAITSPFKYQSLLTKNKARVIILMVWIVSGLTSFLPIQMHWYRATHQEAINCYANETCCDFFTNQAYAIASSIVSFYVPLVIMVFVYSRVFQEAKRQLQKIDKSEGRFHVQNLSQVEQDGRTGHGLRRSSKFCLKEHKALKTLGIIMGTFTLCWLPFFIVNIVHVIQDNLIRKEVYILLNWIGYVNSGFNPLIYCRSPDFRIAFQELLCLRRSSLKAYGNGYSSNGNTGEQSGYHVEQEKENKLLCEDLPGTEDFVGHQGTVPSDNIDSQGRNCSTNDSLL

[11] = biological target: AP-2 complex subunit beta (Homo sapiens) (UniProt P63010); assay: inhibitors of arrestin peptide binding to AP2, pilot screen, biochemical, validation set, GST-AP2 beads, flow cytometry (AID 504541;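 active = inhibition above 54%, about 3 SD of non-fluorescent compounds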;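 also: AP2 carries R879A mutation and is captured from E. coli lysate; bead-bound FITC arrestin peptide fluorescence measuring arrestin peptide binding to AP2; 0% = DMSO wells and 100% = excess unlabeled arrestin peptide control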); conditions: FITC arrestin peptide, at 10 µM, stronger effect = higher value, AP2 beta2 appendage fragment, R879A mutant
Chain of AP-2 complex subunit beta (Homo sapiens) (P63010 whole entry, looked up, the tested form may be a part, one chain of several): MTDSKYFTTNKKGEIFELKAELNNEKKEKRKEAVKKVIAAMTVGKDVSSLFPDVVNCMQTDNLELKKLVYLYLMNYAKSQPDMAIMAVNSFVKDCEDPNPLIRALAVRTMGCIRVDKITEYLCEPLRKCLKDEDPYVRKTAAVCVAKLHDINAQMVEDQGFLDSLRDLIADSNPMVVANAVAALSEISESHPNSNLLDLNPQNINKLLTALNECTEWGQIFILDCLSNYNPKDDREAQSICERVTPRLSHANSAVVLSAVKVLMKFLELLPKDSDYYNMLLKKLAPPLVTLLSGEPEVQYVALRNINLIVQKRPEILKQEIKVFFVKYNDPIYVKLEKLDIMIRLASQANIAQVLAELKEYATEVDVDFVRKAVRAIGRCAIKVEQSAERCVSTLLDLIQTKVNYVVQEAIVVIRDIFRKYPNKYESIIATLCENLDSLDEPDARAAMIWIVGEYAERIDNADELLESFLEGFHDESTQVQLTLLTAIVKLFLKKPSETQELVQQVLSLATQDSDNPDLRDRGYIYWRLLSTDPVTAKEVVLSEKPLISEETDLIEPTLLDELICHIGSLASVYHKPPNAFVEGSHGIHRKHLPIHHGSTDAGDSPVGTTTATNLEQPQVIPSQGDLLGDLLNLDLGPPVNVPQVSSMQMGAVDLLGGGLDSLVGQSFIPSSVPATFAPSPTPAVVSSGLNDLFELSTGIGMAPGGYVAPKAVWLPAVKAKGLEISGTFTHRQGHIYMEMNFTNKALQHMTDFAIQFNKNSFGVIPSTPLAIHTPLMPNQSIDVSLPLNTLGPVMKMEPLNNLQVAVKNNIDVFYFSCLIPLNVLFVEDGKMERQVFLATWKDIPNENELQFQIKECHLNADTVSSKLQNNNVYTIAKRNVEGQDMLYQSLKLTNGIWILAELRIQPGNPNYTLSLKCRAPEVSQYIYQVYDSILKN

[12] = yeast V-ATPase proton transport modulators, S. cerevisiae, pHLuorin, HTS validation (AID 504600; in the data active = response above about 15%;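 also: plate controls were DMSO for no effect and reference compound for full effect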); conditions: S. cerevisiae pHLuorin cytosolic pH, at 10 µM, stronger effect = higher value
[13] = tested on: anti-desmoglein-3 scFv antibody binding to human DSG3; assay: inhibitors of anti-DSG3 scFv binding to DSG3, pilot screen, biochemical, validation compound set, bead-based, flow cytometry (AID 588368;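 active = binding below the plate cutoff, the plate median minus 3 SD, with a reading above zero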;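 also: signal is the median channel fluorescence of bead-bound GFP antibody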); conditions: Protein G beads, DSG3-Fc, scFv-GFP binding, at 10 µM, stronger effect = lower value
[14] = inhibitors of fungal efflux pumps CDR1, CDR2, MDR1, pilot screen, validation compound set, multiplex, phenotypic (AID 588506;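 active = efflux inhibition above 0.42, the validation set average plus 4 SD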;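 also: Nile Red retained in cells so higher fluorescence means more efflux inhibition; 0 = negative control wells and 1 = enniatin B 25 µM full block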); conditions: S. cerevisiae pump-expressing triplex, Nile Red efflux flow cytometry; at 10 µM; stronger effect = higher value; the pumps come from Candida albicans
[15] = biological target: ATP-binding cassette sub-family B member 6 (Homo sapiens) (UniProt Q9NP58); assay: ABCB6 transporter inhibitors, pilot screen, K562-ABCB6 cells, flow cytometry, validation set (AID 588550;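 active = inhibition above the screen-wide mean plus 3 SD, about 51%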;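 also: 0% = DMSO wells and 100% = benzethonium chloride 70 µM positive control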); conditions: K562-ABCB6 porphyrin accumulation, 1 h, at 10 µM, stronger effect = higher value
Chain of ATP-binding cassette sub-family B member 6 (Homo sapiens) (Q9NP58 whole entry, looked up): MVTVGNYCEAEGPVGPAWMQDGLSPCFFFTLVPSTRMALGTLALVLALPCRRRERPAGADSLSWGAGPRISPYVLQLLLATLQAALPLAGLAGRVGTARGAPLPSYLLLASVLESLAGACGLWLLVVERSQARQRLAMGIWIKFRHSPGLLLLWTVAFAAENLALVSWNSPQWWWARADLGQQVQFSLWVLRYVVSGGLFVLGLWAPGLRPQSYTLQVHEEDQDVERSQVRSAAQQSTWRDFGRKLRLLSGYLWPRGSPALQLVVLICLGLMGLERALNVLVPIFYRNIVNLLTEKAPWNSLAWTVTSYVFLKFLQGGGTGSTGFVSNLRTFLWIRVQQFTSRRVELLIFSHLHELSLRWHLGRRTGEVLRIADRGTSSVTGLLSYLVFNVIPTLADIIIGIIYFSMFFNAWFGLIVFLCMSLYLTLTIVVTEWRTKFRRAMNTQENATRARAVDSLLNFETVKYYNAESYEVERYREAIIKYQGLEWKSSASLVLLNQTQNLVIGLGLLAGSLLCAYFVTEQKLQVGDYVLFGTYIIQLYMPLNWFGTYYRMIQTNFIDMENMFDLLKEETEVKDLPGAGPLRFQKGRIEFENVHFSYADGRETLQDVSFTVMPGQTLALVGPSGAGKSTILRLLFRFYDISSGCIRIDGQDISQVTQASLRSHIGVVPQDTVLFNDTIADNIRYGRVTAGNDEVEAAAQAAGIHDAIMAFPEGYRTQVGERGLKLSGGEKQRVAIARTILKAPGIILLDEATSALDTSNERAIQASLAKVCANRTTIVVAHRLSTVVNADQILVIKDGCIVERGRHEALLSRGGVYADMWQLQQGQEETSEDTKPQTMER

[16] = promoters of myeloid differentiation in arrested cells, primary screen, cell-based, GFP/MAC1 double positive, flow cytometry, validation set (AID 588685;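 active = differentiation response of at least 50%, scaled between solvent and reference control, from cells with both markers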;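 also: compound exposure lasts four days before antibody staining and flow analysis; 0% = DMSO wells and 100% = 5 µM fulvestrant positive control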); conditions: ER-HoxA9 marrow cells, stronger effect = higher value, normalized: vehicle 0, fulvestrant 100

O=C(CNC(=O)OCc1ccccc1)Oc1cc2oc(=O)cc(-c3ccccc3)c2cc1Cl
percent of DMSO control GFP [1]: 97.5% (inactive) | GFP response vs DMSO [2]: 107% (inactive) | percent response of DMSO control [3]: 111% (inactive) | GFP response vs DMSO [4]: 107% (inactive) | GFP response, % of DMSO [5]: 71.1% (inactive) | double positive events [6]: 61.1% | vesicle binding response [6]: 423% (inactive) | inhibition [7]: -0.27% (inactive) | superoxide response (% of plate) [8]: 207% (inactive) | aptamer binding inhibition [9]: 8% (inactive) | response [10]: -13.2% (inactive) | inhibition [11]: 12.8% (inactive) | response [12]: -27.5% (inactive) | binding (% of control) [13]: 103% (inactive) | efflux inhibition (fraction of control) [14]: -0.09 (inactive) | inhibition [15]: 1% (inactive) | differentiation response [16]: -4% (inactive)

Cc1ccc2c(c1)C(CCN)C(=O)N2Cc1ccccc1 (stereo not given)
percent of DMSO control GFP [1]: 102% (inactive) | GFP response vs DMSO [2]: 104% (inactive) | percent response of DMSO control [3]: 109% (inactive) | GFP response vs DMSO [4]: 96% (inactive) | GFP response, % of DMSO [5]: 101% (inactive) | double positive events [6]: 66.6% | vesicle binding response [6]: 234% (inactive) | inhibition [7]: -6.68% (inactive) | superoxide response (% of plate) [8]: 106% (inactive) | aptamer binding inhibition [9]: -4% (inactive) | response [10]: -2.03% (inactive) | inhibition [11]: 8.79% (inactive) | response [12]: 0.57% (inactive) | binding (% of control) [13]: 94.5% (inactive) | efflux inhibition (fraction of control) [14]: -0.14 (inactive) | inhibition [15]: 1% (inactive) | differentiation response [16]: -2.69% (inactive)

Cc1nonc1CN(C)C(=O)c1ccc(OC2CCN(Cc3ccccn3)CC2)cc1
percent of DMSO control GFP [1]: 107% (inactive) | GFP response vs DMSO [2]: 97.2% (inactive) | percent response of DMSO control [3]: 113% (inactive) | GFP response vs DMSO [4]: 83.5% (inactive) | GFP response, % of DMSO [5]: 102% (inactive) | double positive events [6]: 61.2% | vesicle binding response [6]: 249% (inactive) | inhibition [7]: 19.3% (inactive) | superoxide response (% of plate) [8]: 95.8% (inactive) | aptamer binding inhibition [9]: 0% (inactive) | response [10]: -11.2% (inactive) | inhibition [11]: -5.72% (inactive) | response [12]: 2.07% (inactive) | binding (% of control) [13]: 97.6% (inactive) | efflux inhibition (fraction of control) [14]: 0.14 (inactive) | inhibition [15]: 13% (inactive) | differentiation response [16]: 6.11% (inactive)

COc1cc(CNc2ccc(C)c(C)c2)cc(OC)c1OC
percent of DMSO control GFP [1]: 99% (inactive) | GFP response vs DMSO [2]: 108% (inactive) | percent response of DMSO control [3]: 107% (inactive) | GFP response vs DMSO [4]: 113% (inactive) | GFP response, % of DMSO [5]: 111% (inactive) | double positive events [6]: 60.3% | vesicle binding response [6]: 256% (inactive) | inhibition [7]: 6.55% (inactive) | superoxide response (% of plate) [8]: 90.2% (inactive) | aptamer binding inhibition [9]: 0% (inactive) | response [10]: -29.1% (inactive) | inhibition [11]: 16.2% (inactive) | response [12]: -0.73% (inactive) | binding (% of control) [13]: 101% (inactive) | efflux inhibition (fraction of control) [14]: 0 (inactive) | inhibition [15]: -8% (inactive) | differentiation response [16]: -16.8% (inactive)

C[C@]12CC[C@@H]3c4ccc(O)cc4CC[C@H]3[C@@H]1CCC2=O
percent of DMSO control GFP [1]: 101% (inactive) | GFP response vs DMSO [2]: 100% (inactive) | percent response of DMSO control [3]: 95.4% (inactive) | GFP response vs DMSO [4]: 125% (inactive) | GFP response, % of DMSO [5]: 94.8% (inactive) | double positive events [6]: 60.6% | vesicle binding response [6]: 34.4% (inactive) | inhibition [7]: -13.9% (inactive) | superoxide response (% of plate) [8]: 98.7% (inactive) | aptamer binding inhibition [9]: 2% (inactive) | response [10]: -0.01% (inactive) | inhibition [11]: 9.61% (inactive) | response [12]: -0.09% (inactive) | binding (% of control) [13]: 98.9% (inactive) | efflux inhibition (fraction of control) [14]: -0.32 (inactive) | inhibition [15]: 8% (inactive) | differentiation response [16]: 0.24% (inactive)

O=C(NCCc1ccccc1)C1CCN(C2CCN(Cc3ccco3)CC2)CC1
percent of DMSO control GFP [1]: 98.6% (inactive) | GFP response vs DMSO [2]: 105% (inactive) | percent response of DMSO control [3]: 101% (inactive) | GFP response vs DMSO [4]: 118% (inactive) | GFP response, % of DMSO [5]: 120% (inactive) | double positive events [6]: 58.9% | vesicle binding response [6]: 159% (inactive) | inhibition [7]: -9.63% (inactive) | superoxide response (% of plate) [8]: 92.6% (inactive) | aptamer binding inhibition [9]: -13% (inactive) | response [10]: -41.8% (inactive) | inhibition [11]: -2.11% (inactive) | response [12]: -0.87% (inactive) | binding (% of control) [13]: 126% (inactive) | efflux inhibition (fraction of control) [14]: -0.04 (inactive) | inhibition [15]: 6% (inactive) | differentiation response [16]: -5.97% (inactive)

C#C[C@]1(O)CC[C@H]2[C@@H]3CCc4cc(O)ccc4[C@H]3CC[C@@]21C
percent of DMSO control GFP [1]: 94.4% (inactive) | GFP response vs DMSO [2]: 109% (inactive) | percent response of DMSO control [3]: 110% (inactive) | GFP response vs DMSO [4]: 84.7% (inactive) | GFP response, % of DMSO [5]: 100% (inactive) | double positive events [6]: 51.2% | vesicle binding response [6]: 88.7% (inactive) | inhibition [7]: 7.43% (inactive) | superoxide response (% of plate) [8]: 76.7% (inactive) | aptamer binding inhibition [9]: -5% (inactive) | response [10]: -0.6% (inactive) | inhibition [11]: 1.36% (inactive) | response [12]: 2.14% (inactive) | binding (% of control) [13]: 106% (inactive) | efflux inhibition (fraction of control) [14]: 0.19 (inactive) | inhibition [15]: 9% (inactive) | differentiation response [16]: -3.28% (inactive)

O=C(NC(=S)Nc1ccc(N2CCN(C(=O)c3ccccc3)CC2)cc1)c1cccs1
percent of DMSO control GFP [1]: 96.3% (inactive) | GFP response vs DMSO [2]: 126% (inactive) | percent response of DMSO control [3]: 116% (inactive) | GFP response vs DMSO [4]: 77% (inactive) | GFP response, % of DMSO [5]: 96.1% (inactive) | double positive events [6]: 51.4% | vesicle binding response [6]: 106% (inactive) | inhibition [7]: -4.21% (inactive) | superoxide response (% of plate) [8]: 101% (inactive) | aptamer binding inhibition [9]: 0% (inactive) | response [10]: -15.7% (inactive) | inhibition [11]: -3.24% (inactive) | response [12]: 1.01% (inactive) | binding (% of control) [13]: 107% (inactive) | efflux inhibition (fraction of control) [14]: -0.28 (inactive) | inhibition [15]: 13% (inactive) | differentiation response [16]: -0.82% (inactive)

CC12CCCCN1CCCc1c2[nH]c2ccccc12 (stereo not given)
percent of DMSO control GFP [1]: 99.6% (inactive) | GFP response vs DMSO [2]: 105% (inactive) | percent response of DMSO control [3]: 115% (inactive) | GFP response vs DMSO [4]: 82.8% (inactive) | GFP response, % of DMSO [5]: 99.5% (inactive) | double positive events [6]: 61.3% | vesicle binding response [6]: 149% (inactive) | inhibition [7]: -22.2% (inactive) | superoxide response (% of plate) [8]: 99.9% (inactive) | aptamer binding inhibition [9]: -6% (inactive) | response [10]: 8.33% (inactive) | inhibition [11]: 3.51% (inactive) | response [12]: 0.15% (inactive) | binding (% of control) [13]: 112% (inactive) | efflux inhibition (fraction of control) [14]: -0.2 (inactive) | inhibition [15]: -49% (inactive) | differentiation response [16]: 11% (inactive)

C[C@]12CC[C@@H]3c4ccc(O)cc4CC[C@H]3[C@@H]1CC[C@@H]2OC(=O)CCC(=O)O
percent of DMSO control GFP [1]: 102% (inactive) | GFP response vs DMSO [2]: 103% (inactive) | percent response of DMSO control [3]: 91.3% (inactive) | GFP response vs DMSO [4]: 127% (inactive) | GFP response, % of DMSO [5]: 98.6% (inactive) | double positive events [6]: 62.4% | vesicle binding response [6]: 223% (inactive) | inhibition [7]: -15.8% (inactive) | superoxide response (% of plate) [8]: 86% (inactive) | aptamer binding inhibition [9]: -7% (inactive) | response [10]: 3.34% (inactive) | inhibition [11]: 50.5% (inactive) | response [12]: -4.55% (inactive) | binding (% of control) [13]: 105% (inactive) | efflux inhibition (fraction of control) [14]: 0.46 (active) | inhibition [15]: -12% (inactive) | differentiation response [16]: 42.2% (inactive)
